# Measured values from PubChem BioAssay (NCATS).
# Results filed as inconclusive are left out. The source made the active and inactive calls. Unless noted, calls come from the whole dose curve; as a rule, active = well fitted curve in the direction sought with a large enough effect; inconclusive = small, poorly fitted or top-dose-only effect, or another doubt; inactive = no such curve, though single readings can be large; an effect the other way counts as inactive or inconclusive.
# Tests used:
# [1] = molecular target: Peroxisome proliferator-activated receptor gamma (Homo sapiens) (UniProt P37231); assay: qHTS assay for small molecule agonists of peroxisome proliferator-activated receptor gamma signaling (AID 588536; active = well fitted curve in the direction sought with a large enough effect in the signal ratio, with a control signal flat, not every such curve was filed as active; the % refers to the signal ratio;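 note: 0% = DMSO basal wells and 100% = rosiglitazone at 2 µM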)
# How it was run: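 HEK293 UAS-bla reporter line, 1% charcoal/dextran FBS; titration, 16 h, 37 C; CCF4 loading 2 h RT; fluorescence 460/530 nm. Normalized to rosiglitazone 2 uM = 100%, DMSO = 0%.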
# [2] = molecular target: Peroxisome proliferator-activated receptor gamma (Homo sapiens) (UniProt P37231); assay: qHTS assay for small molecule antagonists of peroxisome proliferator-activated receptor gamma signaling (AID 588537; active = well fitted inhibition curve with a large enough effect in the signal ratio, with a control signal flat, not every such curve was filed as active; the % refers to the signal ratio;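 note: reporter cells co-stimulated with 50 nM rosiglitazone agonist during compound treatment; % of control where 0% means no effect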)
# How it was run: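 Inhibitors of agonist-stimulated UAS-bla reporter activity were sought in HEK293 cells; rosiglitazone (50 nM) defined full signal and DMSO baseline. Curves fitted to Hill model gave IC50 and efficacy.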
# [3] = molecular target: Vitamin D3 receptor (Homo sapiens) (UniProt P11473); assay: qHTS assay for small molecule antagonists of vitamin D receptor signaling (AID 588541; calls by dose curve;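 note: receptor activated by calcitriol during compound treatment; series mostly up to about 77 µM; % is set by controls: 0 for no effect and ±100 for the full control effect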)
# How it was run: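 Antagonist-mode beta-lactamase reporter assay: HEK293T VDR-UAS-bla cells were exposed to titrated compound alongside 1-alpha,25-dihydroxyvitamin D3 at 3 nM final for 16 h. Values were normalized to the 50 nM agonist control and DMSO basal, with IC50 and efficacy from Hill equation fits.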
# [4] = molecular target: Vitamin D3 receptor (Homo sapiens) (UniProt P11473); assay: qHTS assay for small molecule agonists of vitamin D receptor signaling (AID 588543; calls by dose curve;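 note: 0% = DMSO basal and 100% = reference agonist control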)
# How it was run: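 β-lactamase reporter, VDR-UAS-bla HEK293T, agonist mode. Cells plated 5 h at 37 °C, compound titration 16 h at 37 °C, CCF4 dye 2 h RT, ratio 460/530 nm. Hill fit → EC50, efficacy vs 50 nM 1α,25-(OH)2D3.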
# [5] = qHTS assay for small molecule agonists of retinoid X receptor alpha signaling (AID 588544; calls by dose curve;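 for activation: 0% = DMSO basal wells and 100% = reference agonist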); settings: HEK293T RXRa-UAS-bla, beta-lactamase reporter, 18 h; 530 nm emission
# [6] = molecular target: Retinoic acid receptor RXR-alpha (Homo sapiens) (UniProt P19793); assay: as above
# [7] = molecular target: Thyroid hormone receptor beta (Homo sapiens) (UniProt P10828); assay: qHTS assay for small molecule agonists of thyroid hormone receptor beta signaling (AID 588545; calls by dose curve;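 note: 0% = DMSO only and 100% = 10 nM T3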)
# How it was run: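 TR-UAS-bla GripTite HEK 293 cells (2500/well, medium with 2% charcoal/dextran FBS) were treated in agonist mode for 18 h at 37 C, titrated. Beta-lactamase was read by CCF4 ratio after 2 h; normalized to 10 nM T3 (100%) and DMSO, Hill-fitted for EC50 and efficacy.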
# [8] = qHTS assay for small molecule antagonists of retinoid X receptor alpha signaling (AID 588546; active = well fitted inhibition curve with a large enough effect in the signal ratio, with a control signal flat, not every such curve was filed as active; the % refers to the signal ratio;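 note: cells stimulated with 9-cis-retinoic acid as agonist; % is set by controls: 0 for no effect and ±100 for the full control effect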); settings: HEK293T RXRa-UAS-bla, beta-lactamase ratio, antagonist mode; measured here: W530 green channel, cytotoxicity proxy
# How it was run: (§1)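 Beta-lactamase reporter inhibition, read as CCF4 fluorescence ratio (ex 405, em 460/530 nm) after 2 h at RT. HEK293T UAS-bla cells, 2500/well, were stimulated with 9-cis-RA at 500 or 100 nM final alongside test compound for 18 h at 37 C.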
# [9] = molecular target: Retinoic acid receptor RXR-alpha (Homo sapiens) (UniProt P19793); assay: as above; settings: HEK293T RXRa-UAS-bla, beta-lactamase ratio, antagonist mode
# How it was run: as §1
# [10] = qHTS assay for small molecule activators of the p53 signaling pathway (AID 651743; active = well fitted activation curve with a large enough effect in the signal ratio, not every such curve was filed as active; the % refers to the signal ratio; note: series mostly up to about 92 µM; % of control where 0% means no effect); settings: HCT-116 p53RE-bla, beta-lactamase FRET ratio, 16 h; activation: stronger effect = higher value
# How it was run: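 Screen for p53 pathway agonists uses stably transfected p53RE-bla HCT-116 cells, 4,000 per well, treated 16 h at 37 C with compounds in DMSO.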
# [11] = qHTS assay for environmental chemicals that activate the Aryl hydrocarbon Receptor (AhR) signaling pathway (AID 651777); settings: 1A2-DRE human hepatoma cells, luciferase, 24 h; activation: stronger effect = higher value; note: % of control where 0% means no effect; nearly all actives have a fitted effect of over 15% in size
# How it was run: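 Luminescence read-out: One-Glo added for 30 min at RT after 24 hr compound treatment (37 C, 5% CO2) of human hepatoma cells expressing a DRE/CYP1A2 promoter–luciferase reporter; increased signal indicates AhR activation.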
# [12] = molecular target: Peroxisome proliferator-activated receptor alpha (Homo sapiens) (UniProt Q07869); assay: qHTS assay for small molecule agonists of the peroxisome proliferator-activated receptor alpha (PPARalpha) signaling pathway (AID 651778); settings: PathHunter PPARalpha complementation, chemiluminescence, 6 h; max response: stronger effect = higher value; note: % of control where 0% means no effect
# How it was run: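 Chemiluminescence from complemented enzyme reported PPARalpha activation in cells after 6 hr of compound treatment at 37 C. The detection reagent was incubated for 60 min at room temperature, and compounds were scored as agonists.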
# [13] = qHTS assay for small molecule agonists of the antioxidant response element (ARE) signaling pathway measured by Nrf2-dependant transcriptional activity (AID 720636; active = well fitted curve in the direction sought with a large enough effect in the repeat runs; an effect the other way counts as inactive or inconclusive;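 note: HepG2 cells with an ARE-driven luciferase reporter; % of control where 0% means no effect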)
# How it was run: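 HepG2 ARE-luc reporter line, 1% dialyzed FBS; 6 hr attachment at 37 C, compound pinned in, 16 hr at 37 C/5% CO2; ONE-Glo, 30 min RT, luminescence read.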
# [14] = qHTS assay for small molecule agonists of the antioxidant response element (ARE) signaling pathway measured by Nrf2-dependant transcriptional activity - cell viability counter screen (AID 720653; active = well fitted curve in the direction sought with a large enough effect in the repeat runs; an effect the other way counts as inactive or inconclusive; note: % is set by controls: 0 for no effect and ±100 for the full control effect); settings: ARE-bla HepG2 viability, CellTiter-Glo ATP luminescence, 16 h; max response: stronger effect = lower value
# How it was run: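 Cytotoxicity counter screen: intracellular ATP quantified by CellTiter-Glo luminescence in the same ARE-bla HepG2 plates, after 16 h compound exposure and a 2 h beta-lactamase substrate step.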
# [15] = qHTS assay for cell viability of HEK293 cells (AID 743288); settings: ATP luminescence (CellTiter-Glo), 18 h; max response: stronger effect = lower value; note: % is set by controls: 0 for no effect and ±100 for the full control effect; nearly all actives have a fitted effect of over 50% in size
# How it was run: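 Environmental chemicals tested in qHTS format against parental HEK293 cells; 18 h treatment, 37 C; read-out ATP luminescence (CellTiter-Glo), 30 min RT development.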
# [16] = qHTS assay for cell viability of the p53RE-bla HCT-116 cell line (AID 743292); note: % is set by controls: 0 for no effect and ±100 for the full control effect; nearly all actives have a fitted effect of over 55% in size
# How it was run: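 Luminescent ATP quantitation (CellTiter-Glo) served as the viability read-out; reagent was added after 16 h compound exposure at 37 C and read after 30 min at room temperature. Cells: p53RE-bla HCT-116, 4,000 per well.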
# [17] = molecular target: Nuclear receptor subfamily 1 group I member 2 (Rattus norvegicus) (UniProt Q9R1A7); assay: qHTS assay for small molecule activators of the rat pregnane X receptor (rPXR) signaling pathway (AID 651751; call rule not given here; note: 0% is about no effect); settings: rPXR reporter cells, luciferase (One-Glo), 24 h
# [18] = qHTS assay for small molecule activators of the human pregnane X receptor (PXR) signaling pathway (AID 720659; call rule not given here; note: 0% is about no effect)
# [19] = qHTS assay for small molecule antagonists of peroxisome proliferator-activated receptor delta signaling (AID 588535); settings: HEK293T PPARd-UAS-bla, beta-lactamase FRET ratio, 18 h; 460 nm channel;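 note: cells co-treated with a PPAR-delta agonist as stimulator during compound exposure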
# How it was run: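 Cell-based beta-lactamase assay in antagonist mode: 4000 HEK293T PPAR-delta-UAS-bla cells per well, 5 hr preincubation then 18 hr compound incubation at 37 C. IC50 obtained by Hill equation fitting.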
# Chain of Thyroid hormone receptor beta (Homo sapiens) (P10828 whole entry, looked up): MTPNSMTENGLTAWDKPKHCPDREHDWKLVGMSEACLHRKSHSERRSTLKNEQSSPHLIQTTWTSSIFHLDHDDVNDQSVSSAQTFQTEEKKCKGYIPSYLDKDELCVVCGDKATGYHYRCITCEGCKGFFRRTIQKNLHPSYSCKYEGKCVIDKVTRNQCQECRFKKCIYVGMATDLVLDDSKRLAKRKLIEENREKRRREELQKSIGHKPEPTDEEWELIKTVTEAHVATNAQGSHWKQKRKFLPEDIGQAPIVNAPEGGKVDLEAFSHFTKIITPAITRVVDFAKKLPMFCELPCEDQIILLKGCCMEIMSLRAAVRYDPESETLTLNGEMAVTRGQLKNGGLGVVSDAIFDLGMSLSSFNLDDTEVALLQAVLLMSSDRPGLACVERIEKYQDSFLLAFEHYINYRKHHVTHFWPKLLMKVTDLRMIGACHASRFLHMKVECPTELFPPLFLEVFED
# Chain of Retinoic acid receptor RXR-alpha (Homo sapiens) (P19793 whole entry, looked up): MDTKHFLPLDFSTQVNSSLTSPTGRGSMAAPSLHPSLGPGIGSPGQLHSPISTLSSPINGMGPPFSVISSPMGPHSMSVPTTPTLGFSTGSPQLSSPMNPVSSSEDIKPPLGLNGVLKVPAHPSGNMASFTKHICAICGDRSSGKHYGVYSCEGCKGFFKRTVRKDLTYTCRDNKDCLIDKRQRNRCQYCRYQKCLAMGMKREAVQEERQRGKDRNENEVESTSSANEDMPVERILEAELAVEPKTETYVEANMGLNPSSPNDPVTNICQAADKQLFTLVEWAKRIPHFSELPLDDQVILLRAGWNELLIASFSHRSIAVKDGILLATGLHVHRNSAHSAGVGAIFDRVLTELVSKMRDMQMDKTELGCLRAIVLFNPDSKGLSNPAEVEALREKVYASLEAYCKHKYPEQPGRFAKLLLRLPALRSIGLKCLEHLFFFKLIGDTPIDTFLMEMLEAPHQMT
# Chain of Peroxisome proliferator-activated receptor alpha (Homo sapiens) (Q07869 whole entry, looked up): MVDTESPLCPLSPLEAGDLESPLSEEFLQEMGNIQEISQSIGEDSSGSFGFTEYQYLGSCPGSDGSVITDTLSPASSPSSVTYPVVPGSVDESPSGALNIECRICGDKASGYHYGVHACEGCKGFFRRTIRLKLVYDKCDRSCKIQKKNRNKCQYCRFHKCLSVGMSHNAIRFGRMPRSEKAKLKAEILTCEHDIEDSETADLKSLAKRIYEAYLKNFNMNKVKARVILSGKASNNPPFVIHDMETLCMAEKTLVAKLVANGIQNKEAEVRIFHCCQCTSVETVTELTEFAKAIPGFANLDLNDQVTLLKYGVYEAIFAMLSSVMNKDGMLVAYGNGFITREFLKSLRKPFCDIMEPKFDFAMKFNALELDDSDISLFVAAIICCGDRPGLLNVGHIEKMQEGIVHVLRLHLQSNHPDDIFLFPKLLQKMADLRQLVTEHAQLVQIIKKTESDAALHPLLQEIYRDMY
# Chain of Peroxisome proliferator-activated receptor gamma (Homo sapiens) (P37231 whole entry, looked up): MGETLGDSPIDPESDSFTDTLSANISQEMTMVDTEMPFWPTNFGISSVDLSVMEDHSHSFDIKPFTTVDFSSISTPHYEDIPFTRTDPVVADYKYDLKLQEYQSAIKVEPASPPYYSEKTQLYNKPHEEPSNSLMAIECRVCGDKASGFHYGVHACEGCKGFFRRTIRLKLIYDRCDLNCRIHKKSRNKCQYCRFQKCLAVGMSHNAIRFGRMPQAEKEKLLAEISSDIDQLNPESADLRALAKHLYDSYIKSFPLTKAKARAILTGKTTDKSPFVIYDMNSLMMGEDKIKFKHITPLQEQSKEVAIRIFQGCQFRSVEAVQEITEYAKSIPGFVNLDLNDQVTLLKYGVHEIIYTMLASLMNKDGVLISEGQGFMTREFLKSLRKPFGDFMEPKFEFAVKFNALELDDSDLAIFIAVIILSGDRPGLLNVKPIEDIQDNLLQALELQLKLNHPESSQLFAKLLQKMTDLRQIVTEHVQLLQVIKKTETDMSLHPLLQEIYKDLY
# Chain of Vitamin D3 receptor (Homo sapiens) (P11473 whole entry, looked up): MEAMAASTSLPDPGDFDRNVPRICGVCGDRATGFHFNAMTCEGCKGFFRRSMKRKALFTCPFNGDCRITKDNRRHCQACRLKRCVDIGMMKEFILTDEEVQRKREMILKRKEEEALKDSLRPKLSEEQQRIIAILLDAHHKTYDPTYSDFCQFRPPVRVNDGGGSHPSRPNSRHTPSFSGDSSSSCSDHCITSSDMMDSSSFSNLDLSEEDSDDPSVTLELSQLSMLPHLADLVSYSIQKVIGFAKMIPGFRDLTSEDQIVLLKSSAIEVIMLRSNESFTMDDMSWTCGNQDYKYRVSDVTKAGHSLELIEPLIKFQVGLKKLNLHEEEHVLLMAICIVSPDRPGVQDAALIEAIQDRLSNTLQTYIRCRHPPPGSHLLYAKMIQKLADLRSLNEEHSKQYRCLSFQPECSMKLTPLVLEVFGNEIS
# Chain of Nuclear receptor subfamily 1 group I member 2 (Rattus norvegicus) (Q9R1A7 whole entry, looked up): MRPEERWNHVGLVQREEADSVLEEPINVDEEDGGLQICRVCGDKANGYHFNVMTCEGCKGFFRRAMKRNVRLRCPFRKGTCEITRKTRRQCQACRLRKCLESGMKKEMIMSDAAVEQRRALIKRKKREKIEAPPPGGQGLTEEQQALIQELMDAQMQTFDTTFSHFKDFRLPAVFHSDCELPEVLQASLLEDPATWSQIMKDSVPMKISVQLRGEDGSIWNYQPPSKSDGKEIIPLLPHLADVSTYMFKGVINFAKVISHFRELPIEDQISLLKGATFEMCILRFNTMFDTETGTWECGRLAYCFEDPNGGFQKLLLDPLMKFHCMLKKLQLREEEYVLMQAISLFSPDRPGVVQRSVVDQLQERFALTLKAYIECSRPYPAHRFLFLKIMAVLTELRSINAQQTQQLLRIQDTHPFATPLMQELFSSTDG
SMILES,outcome [1],Potency [2],Potency [3],outcome [4],max response [5] [%],Potency [6],Potency [7],max response [8] [%],max response [9],activation [10],activation [11],max response [12],Potency [13],max response [14],max response [15],Potency [16],max response [17],outcome [18],max response [19] [%]
CCNc1nc(NC(C)CC)nc(OC)n1 (centres undefined),inactive,inactive,inactive,inactive,-13.5,inactive,inactive,-8.46,7.45% (inactive),-1.96% (inactive),2.63% (inactive),5.06% (inactive),inactive,16.1% (inactive),-2.08% (inactive),inactive,1.4% (inactive),inactive,
C=CCCCCCCCCCC,inactive,,,,-13.8,inactive,inactive,-3.33,2.09% (inactive),-0.565% (inactive),-1.31% (inactive),-0.224% (inactive),inactive,-1.98% (inactive),-2.08% (inactive),inactive,-5.04% (inactive),inactive,-16.2
CCCOC(=O)NCCCN(C)C,inactive,inactive,inactive,inactive,,,inactive,-8.13,1.48% (inactive),,2.96% (inactive),-0.73% (inactive),inactive,-5.96% (inactive),-0.93% (inactive),inactive,8.36% (inactive),inactive,
